The values that follow come from PubChem BioAssay AID493008 (The Scripps Research Institute Molecular Screening Center, 2010).

SMILES strings stand for the structures. The whole screen tested about 340,000 compounds, of which about 800 (0.24%) were called active.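 Rule for the calls: active = activation above the mean over all tested compounds plus 3 SD (cut at about 30% in these data); inactive = the rest.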 The sample as a whole holds a higher share of actives than the screen did.

This experiment addresses Troponin I, cardiac muscle (Homo sapiens) + Troponin T, cardiac muscle (Homo sapiens) + Troponin C, slow skeletal and cardiac muscles (Homo sapiens) (UniProt P19429+P45379+P63316). Kind of experiment: calcium sensitizers of cardiac thin filaments – biochemical, IANBD-TnC fluorescence, EC20 calcium, primary screen (AID 493008).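 Note: rise in fluorescence read as greater calcium sensitivity of cardiac thin filaments.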 The settings on record: IANBD-labeled TnC RTF fluorescence at EC20 calcium; at 7.2 µM; active compounds read high; 0% EC20 calcium, 100% full calcium.
On to `O=C(CCN1C(=O)[C@@H]2Cc3ccccc3CN2C1=O)NCCc1ccccc1`, for which the activation was -2.53% (inactive). Next, `Cc1cccc(N=Nc2c(O)[nH]c3ccc(F)cc23)c1`: 31.3% (active); `CCOc1ccc(N(CC(=O)NCCOc2ccccc2OC)S(=O)(=O)c2ccccc2)cc1`: 2.75% (inactive). As for `CCCN(CCC)c1nc2c(C)cccn2c(=O)c1/C=C1/SC(=S)N(Cc2ccco2)C1=O`, the activation is 34% (active). Take `CCOc1ccc(-n2cnnn2)cc1S(=O)(=O)N1CCC(C)CC1C` (centres undefined): the activation is -1.75% (inactive). Regarding `CN1C(=O)c2cccc3c(N)ccc(c23)C1=O`, the activation is 1160% (active). Turning to `COc1cc(S(=O)(=O)N2CCN=C2c2ccccc2)ccc1Cl`, the activation is -3% (inactive). Under `CCN(CC)c1ccc(C(=O)Nn2c(C)nc3ccccc3c2=O)cc1` stands 8.65% (inactive). Regarding `NC(=O)c1ccc(NC(=O)COC(=O)c2c3c(nc4ccccc24)/C(=C\c2ccc4c(c2)OCO4)CCC3)cc1`, the activation was 514% (active). `O=C(COC(=O)Cn1cnc2ccccc21)Nc1cccc2c1C(=O)c1ccccc1C2=O`: the activation is 45.7% (active). In the case of `COc1ccccc1N(CC(=O)Nc1ccc(C)cc1Cl)S(=O)(=O)c1cccs1`, the activation was -7.85% (inactive). Consider `CC1(C)Cc2nc3sc4c(SCC(=O)NC(c5ccccc5)c5ccccc5)ncnc4c3cc2CO1`, for which the activation is -4.73% (inactive). For `COc1ccc(CNC(=O)COC(=O)C2=Cc3ccccc3OC2)cc1`, the activation is -9.53% (inactive). Next, `CN(C)C(CNC(=O)c1ccc(S(=O)(=O)NCc2ccco2)cc1)c1ccccc1` (centres undefined): -0.95% (inactive); `Cc1cc(OC(C)C(=O)NC2CC(C)(C)NC(C)(C)C2)c2c(C)cc(=O)oc2c1` (centres undefined): -6.45% (inactive). As to `CC1CN(Cc2ccccc2)C(=S)NC1=O` (centres undefined), the activation was -1.27% (inactive). Consider `COc1ccc(C2c3ccc(O)cc3Oc3ncn(CCCO)c(=N)c32)cc1OC` (centres undefined), for which the activation is 91.1% (active). `Cc1ccccc1NC(=O)c1ccc(COc2ccc3c(C)cc(=O)oc3c2)cc1`: the activation was 1.18% (inactive). Turning to `CCCCCCc1cc2cc(-c3nnc(-c4ccccc4)o3)c(=O)oc2cc1O`, the activation is 76.8% (active).

`Cc1ccc(N(Cc2cc(=O)[nH]c3ccccc23)C(=O)CCl)cc1`: the activation was -2.09% (inactive).

Consider `COCc1cc(=O)[nH]c2cc(NC(=O)C(F)(F)F)c(C)cc12`, for which the activation is -3.59% (inactive). Consider `COc1ccc(OC)c(S(=O)(=O)Nc2cccc(-c3ccc4nncn4n3)c2)c1`, for which the activation is -5.2% (inactive). On to `Brc1ccc(C2=CC(c3ccco3)n3ncnc3N2)cc1` (centres undefined), for which the activation was 245% (active). `CCOC(=O)/C(C#N)=C/c1ccc(OCC(=O)Nc2ccccc2)c(OC)c1`: the activation is 6.94% (inactive). In the case of `O=S(=O)(Cc1nnnn1-c1ccc(Br)cc1)c1ccc(F)cc1`, the activation is 1.13% (inactive). For the molecule `CCCCNC(=O)Nc1c(C)cc(SC#N)cc1C`, the activation is -8.62% (inactive). `CCn1cc(C(=O)N2CC=C(c3ccccc3)CC2)c(=O)c2ccc(C)nc21`: the activation is -3.54% (inactive). In the case of `CCCc1ccc(OCC(O)CN2CCN(CCO)CC2)cc1` (centres undefined), the activation is -4.14% (inactive). Under `Cc1ccc(C(=O)O)c(NC=O)c1OCc1ccccc1` stands -0.38% (inactive). Consider `O=C(c1cc2sccc2n1Cc1ccc(F)cc1)N1CCc2ccccc21`, for which the activation was -0.47% (inactive). Turning to `Cc1nc([N+](=O)[O-])cn1CC(=O)Nc1ccc(Cl)cc1`, the activation was 0.6% (inactive). Turning to `Cc1nc(N)sc1-c1ccccc1`, the activation is -3.97% (inactive). Turning to `Cc1cc(C)c(/C=C2\C(=O)Nc3ccccc32)[nH]1`, the activation is 149% (active).

With `C=CCNc1nnc(C)c2ccccc12`, the activation was 6.46% (inactive).

With `COc1ncnc2c1N=C1CC(C)(C)CC(N)=C1S2`, the activation is 30.1% (active). Take `CC(C)NC(=O)N1CCN(c2ccncc2S(=O)(=O)N2CCCCC2)CC1`: the activation is 1.09% (inactive). Next, `COc1ccc(C(=O)COC(=O)C(O)c2ccccc2)c(OC)c1` (centres undefined): 3.19% (inactive); `Oc1[nH]c2ccccc2c1N=Nc1c(F)c(F)c(F)c(F)c1F`: 3.02% (inactive); `Cc1c(C)n2c(SCC(=O)NC3CCCC3)nnc2[nH]c1=O`: 0.28% (inactive). Next, `CCN(CC)c1ccc2oc(=O)c(C)nc2c1`: 59.9% (active); `Cc1ccc(C(=O)N/C(=C/c2ccco2)C(=O)NCCc2c[nH]c3ccccc23)cc1C`: -3.2% (inactive); `OC1CCCN(c2ncnc3c2nnn3Cc2c(F)cccc2Cl)C1` (centres undefined): 6.74% (inactive). Consider `COc1ccccc1-n1nnnc1S(=O)(=O)Cc1ccc(Cl)cc1`, for which the activation is -4.59% (inactive). As for `Nc1ccc2nc3c(=O)[nH]c(=S)[nH]c3nc2c1`, the activation was 266% (active).

On to `O=C(CSc1ncccn1)N1CCCC1`, for which the activation is 4.22% (inactive).

For `CC1=C(C(N)=O)C(c2ccc(Br)cc2)n2ncnc2N1` (centres undefined), the activation was -0.09% (inactive). Take `O=C(O)/C=C/c1ccc(OCCCF)cc1`: the activation is -2.79% (inactive). Next, `O=C(CSc1ncnc2sccc12)N1CCN(C(=O)c2cccs2)CC1`: 0.04% (inactive); `O=C(N/N=C/C=C/c1ccco1)c1cccs1`: 1.5% (inactive). Consider `CCOC(=O)c1ccccc1CN1C(=O)c2ccccc2S1(=O)=O`, for which the activation is 6.29% (inactive).

`COc1ccc(-c2cc(C(=O)N3CCN(c4ccc(F)cc4)CC3)no2)cc1`: the activation was -6.29% (inactive). In the case of `Cc1c(CCC(=O)O)c(=O)oc2cc3occ(-c4ccccc4)c3cc12`, the activation was 5.11% (inactive). `CC1(C)OC(=O)C(=CSc2ccc(C(C)(C)C)cc2)C(=O)O1`: the activation was -0.02% (inactive). Consider `CC1CCCN(CCCNC(=O)CN2C(=O)COc3ccc(S(=O)(=O)N4CCOCC4)cc32)C1` (centres undefined), for which the activation was -3.28% (inactive). Take `COc1ccc(-c2onc3ccc(C(C)=O)cc23)cc1`: the activation was 42.2% (active). Consider `OCC[C@H]1C[C@@H](O)[C@H](O)[C@]2(OCCCc3ccccc32)O1`, for which the activation was 2.9% (inactive). Turning to `O=S(=O)(Nc1cccc(Oc2ccc(Cl)cc2)n1)c1ccc(F)cc1`, the activation was -5.16% (inactive). Regarding `COCCCNC(=O)CNC(=S)N(Cc1cc(OC)c(OC)c(OC)c1)C1CCCC1`, the activation is -8.44% (inactive). `CSCC[C@H](NC(=O)NCc1cccs1)C(=O)O`: the activation is 4.37% (inactive). For the molecule `OC1CN=C2Sc3ccccc3N2C1` (centres undefined), the activation is -0.74% (inactive). For `O=C(c1cc(-c2ccc(O)cc2)on1)N1CCCc2ccccc21`, the activation was 6.06% (inactive). Under `COc1ccc(C(=O)Oc2ccc(-c3nnco3)cc2)cc1S(=O)(=O)N1CCOCC1` stands 5.67% (inactive); under `N#C/C(=C/c1ccc(N2CCCCC2)o1)C(=O)NCCc1c[nH]c2ccccc12`, 98.5% (active); under `O=C(CC12CC3CC(CC(C3)C1)C2)Nc1ccc2c(c1)COC2=O`, -1.12% (inactive).
